# In the supplement of paper PMC12282887:
# ± gives the standard deviation of the averaged measurements.
# Legend:
# Assay in all cases: promoter activity interaction Z-score (Lux/OD deviation from empty-vector control); higher = stronger promoter induction by the compound
# [1] = test system: E. coli BW25113 acrABp lux reporter
# How it was run: (§1)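 OD600 and luminescence of E. coli BW25113 reporter cultures (40 µl LB Lennox, 384-well plates, 37°C) were measured every 30 min for 12 h. Integration ran over 0–8 h for wild type or 1–9 h for deletion strains, and wells with growth below 10% of the median were dropped. The score is the Z-transformed residual of growth-normalised luminescence fitted against a control.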
# [2] = test system: E. coli BW25113 micFp lux reporter
# How it was run: as §1
# [3] = test system: E. coli BW25113 ompFp lux reporter
# How it was run: as §1
# [4] = test system: E. coli BW25113 robp lux reporter
# How it was run: as §1
# [5] = test system: E. coli BW25113 soxSp lux reporter
# How it was run: as §1
# [6] = test system: E. coli BW25113 tolCp lux reporter
# How it was run: as §1
# [7] = 13.5 µg/ml, genetic background: wild type
# [8] = 13.5 µg/ml, genetic background: ΔmarA
# [9] = 13.5 µg/ml, genetic background: Δrob
# [10] = 13.5 µg/ml, genetic background: ΔsoxS
# [11] = 26.9 µg/ml, genetic background: wild type
# [12] = 26.9 µg/ml, genetic background: ΔmarA
# [13] = 26.9 µg/ml, genetic background: Δrob
# [14] = 26.9 µg/ml, genetic background: ΔsoxS
# [15] = 53.9 µg/ml, genetic background: wild type
# [16] = 53.9 µg/ml, genetic background: ΔmarA
# [17] = 53.9 µg/ml, genetic background: Δrob
# [18] = 53.9 µg/ml, genetic background: ΔsoxS
# [19] = 107.7 µg/ml, genetic background: wild type
# [20] = 107.7 µg/ml, genetic background: ΔmarA
# [21] = 107.7 µg/ml, genetic background: Δrob
# [22] = 107.7 µg/ml, genetic background: ΔsoxS
structure (smiles),measurement,setting,value
CC(=O)O[C@H]1C[C@@]2(C)[C@@H](C[C@@H](O)[C@H]3[C@@]4(C)CC[C@@H](O)[C@@H](C)[C@@H]4CC[C@@]32C)/C1=C(\CCC=C(C)C)C(=O)O [Fusidic acid],promoter activity interaction Z-score,[1]; [7],-0.2451 ± 0.00049
same,promoter activity interaction Z-score,[1]; [8],0.318 ± 0.51
same,promoter activity interaction Z-score,[1]; [9],0.252 ± 0.008
same,promoter activity interaction Z-score,[1]; [10],0.129 ± 0.4
same,promoter activity interaction Z-score,[1]; [11],0.0211 ± 0.13
same,promoter activity interaction Z-score,[1]; [12],0.239 ± 0.78
same,promoter activity interaction Z-score,[1]; [13],0.206 ± 0.18
same,promoter activity interaction Z-score,[1]; [14],0.227 ± 0.21
same,promoter activity interaction Z-score,[1]; [15],0.215 ± 0.26
same,promoter activity interaction Z-score,[1]; [16],-0.794 ± 0.83
same,promoter activity interaction Z-score,[1]; [17],0.292 ± 0.025
same,promoter activity interaction Z-score,[1]; [18],0.624 ± 0.086
same,promoter activity interaction Z-score,[1]; [19],0.448 ± 0.38
same,promoter activity interaction Z-score,[1]; [20],-0.757 ± 0.87
same,promoter activity interaction Z-score,[1]; [21],0.221 ± 0.22
same,promoter activity interaction Z-score,[1]; [22],0.66 ± 0.14
same,promoter activity interaction Z-score,[2]; [7],-0.214 ± 0.048
same,promoter activity interaction Z-score,[2]; [8],-0.0141 ± 0.037
same,promoter activity interaction Z-score,[2]; [9],-0.006 ± 0.044
same,promoter activity interaction Z-score,[2]; [10],-0.317 ± 0.02
same,promoter activity interaction Z-score,[2]; [11],-0.0316 ± 0.083
same,promoter activity interaction Z-score,[2]; [12],0.0308 ± 0.044
same,promoter activity interaction Z-score,[2]; [13],0.011 ± 0.0025
same,promoter activity interaction Z-score,[2]; [14],-0.033 ± 0.14
same,promoter activity interaction Z-score,[2]; [15],0.0882 ± 0.31
same,promoter activity interaction Z-score,[2]; [16],-0.146 ± 0.084
same,promoter activity interaction Z-score,[2]; [17],0.0235 ± 0.18
same,promoter activity interaction Z-score,[2]; [18],0.413 ± 0.28
same,promoter activity interaction Z-score,[2]; [19],-0.681 ± 0.064
same,promoter activity interaction Z-score,[2]; [20],-0.356 ± 0.068
same,promoter activity interaction Z-score,[2]; [21],-0.293 ± 0.013
same,promoter activity interaction Z-score,[2]; [22],-0.184 ± 0.18
same,promoter activity interaction Z-score,[3]; [7],-0.312 ± 0.41
same,promoter activity interaction Z-score,[3]; [8],0.0814 ± 0.3
same,promoter activity interaction Z-score,[3]; [9],0.107 ± 0.54
same,promoter activity interaction Z-score,[3]; [10],-0.462 ± 0.18
same,promoter activity interaction Z-score,[3]; [11],-0.129 ± 0.58
same,promoter activity interaction Z-score,[3]; [12],0.219 ± 0.59
same,promoter activity interaction Z-score,[3]; [13],0.223 ± 0.2
same,promoter activity interaction Z-score,[3]; [14],-0.211 ± 0.02
same,promoter activity interaction Z-score,[3]; [15],-0.237 ± 0.057
same,promoter activity interaction Z-score,[3]; [16],-0.149 ± 0.12
same,promoter activity interaction Z-score,[3]; [17],-0.602 ± 0.36
same,promoter activity interaction Z-score,[3]; [18],-0.00876 ± 0.4
same,promoter activity interaction Z-score,[3]; [19],-1.9 ± 0.91
same,promoter activity interaction Z-score,[3]; [20],-1.77 ± 0.15
same,promoter activity interaction Z-score,[3]; [21],-2.39 ± 0.61
same,promoter activity interaction Z-score,[3]; [22],-1.36 ± 0.43
same,promoter activity interaction Z-score,[4]; [7],-0.978 ± 0.39
same,promoter activity interaction Z-score,[4]; [8],-0.301 ± 0.26
same,promoter activity interaction Z-score,[4]; [9],0.242 ± 0.41
same,promoter activity interaction Z-score,[4]; [10],-0.23 ± 0.61
same,promoter activity interaction Z-score,[4]; [11],-0.593 ± 0.31
same,promoter activity interaction Z-score,[4]; [12],-0.113 ± 0.0094
same,promoter activity interaction Z-score,[4]; [13],0.3 ± 0.32
same,promoter activity interaction Z-score,[4]; [14],0.424 ± 1.6
same,promoter activity interaction Z-score,[4]; [15],-1.1 ± 0.35
same,promoter activity interaction Z-score,[4]; [16],-0.572 ± 0.84
same,promoter activity interaction Z-score,[4]; [17],-0.82 ± 0.47
same,promoter activity interaction Z-score,[4]; [18],-0.24 ± 0.27
same,promoter activity interaction Z-score,[4]; [19],-2.27 ± 0.22
same,promoter activity interaction Z-score,[4]; [20],-1.34 ± 0.73
same,promoter activity interaction Z-score,[4]; [21],-1.46 ± 0.021
same,promoter activity interaction Z-score,[4]; [22],-1.76 ± 0.91
same,promoter activity interaction Z-score,[5]; [7],-0.189 ± 0.017
same,promoter activity interaction Z-score,[5]; [8],0.127 ± 0.11
same,promoter activity interaction Z-score,[5]; [9],0.138 ± 0.11
same,promoter activity interaction Z-score,[5]; [10],0.0742 ± 0.26
same,promoter activity interaction Z-score,[5]; [11],-0.0314 ± 0.05
same,promoter activity interaction Z-score,[5]; [12],0.331 ± 0.089
same,promoter activity interaction Z-score,[5]; [13],0.221 ± 0.14
same,promoter activity interaction Z-score,[5]; [14],0.0543 ± 0.37
same,promoter activity interaction Z-score,[5]; [15],0.0312 ± 0.095
same,promoter activity interaction Z-score,[5]; [16],0.0894 ± 0.086
same,promoter activity interaction Z-score,[5]; [17],0.0824 ± 0.045
same,promoter activity interaction Z-score,[5]; [18],0.2418 ± 0.00036
same,promoter activity interaction Z-score,[5]; [19],0.133 ± 0.093
same,promoter activity interaction Z-score,[5]; [20],0.303 ± 0.013
same,promoter activity interaction Z-score,[5]; [21],0.683 ± 0.014
same,promoter activity interaction Z-score,[5]; [22],1.13 ± 0.34
same,promoter activity interaction Z-score,[6]; [7],0.0553 ± 0.57
same,promoter activity interaction Z-score,[6]; [8],0.818 ± 0.39
same,promoter activity interaction Z-score,[6]; [9],0.166 ± 0.013
same,promoter activity interaction Z-score,[6]; [10],0.269 ± 0.96
same,promoter activity interaction Z-score,[6]; [11],-0.129 ± 0.34
same,promoter activity interaction Z-score,[6]; [12],0.688 ± 0.72
same,promoter activity interaction Z-score,[6]; [13],-0.187 ± 0.52
same,promoter activity interaction Z-score,[6]; [14],0.868 ± 0.14
same,promoter activity interaction Z-score,[6]; [15],0.388 ± 0.25
same,promoter activity interaction Z-score,[6]; [16],-0.396 ± 0.26
same,promoter activity interaction Z-score,[6]; [17],-0.151 ± 1.6
same,promoter activity interaction Z-score,[6]; [18],-0.374 ± 0.68
same,promoter activity interaction Z-score,[6]; [19],-1.44 ± 0.11
same,promoter activity interaction Z-score,[6]; [20],-0.24 ± 0.18
same,promoter activity interaction Z-score,[6]; [21],-0.656 ± 0.49
same,promoter activity interaction Z-score,[6]; [22],0.133 ± 0.45
